Laboratory results from PubChem BioAssay AID602449 (Sanford-Burnham Center for Chemical Genomics, 2012).
Where “and” joins values, the source holds several entries; their conditions need not be identical. Identical values can stand only once. Screen size: about 360,000 compounds; about 5,000 (1.4%) were called active.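 Rule for the calls: active = inhibition of 50% or more, scaled per plate between neutral and stimulator controls; inactive = the rest.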 Shown is part of a subset that was picked to be rich in actives. More than one record can exist for a structure, and the calls need not agree.

Assay: blockers of Ca2+-induced mitochondrial swelling – biochemical, isolated mouse mitochondria, absorbance, primary screen (AID 602449);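 note: 0% = DMSO wells given calcium and 100% = 1 mM EGTA wells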
Conditions: 30 min, at 10 µM, stronger effect = higher value

inhibition, active:
CCOC(=O)c1c(NC(=O)CSc2cn(CC)c3ccccc23)sc2c1CCC2 59.8%, O=C(NNc1ccccc1Cl)C(O)(c1cccc(C(F)(F)F)c1)c1cccc(C(F)(F)F)c1 90%, Oc1c(Br)cccc1/C=N/Nc1c(F)c(F)c(F)c(F)c1F 102%, CCNCCC(=O)N1c2ccccc2Sc2ccc(NC(=O)OCC)cc21 75.6%, c1ccc2c(CSCc3nc4ccccc4[nH]3)cccc2c1 74.4%, O=c1c2ccccc2nc2n1C(CSCc1cccc(C(F)(F)F)c1)CS2 (centres undefined) 54%, O=C(Nc1cccc(S(=O)(=O)Nc2ccc(Cl)cc2)c1)c1ccc2c(c1)OCCO2 77.8%, CN1CCC[C@@H]1CCO[C@](C)(c1ccccc1)c1ccc(Cl)cc1 78%, N/C(=N\OC(=O)Nc1ccc(Cl)c(Cl)c1)c1ncc(C(F)(F)F)cc1Cl 88.1%, O=C(c1ccc(Cl)cc1)c1ccc(OCC(O)CN2CCCCC2)cc1 (centres undefined) 96.3%, O=C(/C=C(O)/C=C/c1ccc(O)cc1)/C=C/c1ccc(O)cc1 75.2%, CC(C)N1C(=S)SC(C)(C)C1n1oc(=O)n(-c2ccc(Cl)c(Cl)c2)c1=O (centres undefined) 92.3%, CN(Cc1cccnc1)C(=O)c1cc(COc2ccc3ncccc3c2)on1 98.2%, Oc1c(Cl)cc(Cl)c(Cl)c1Cc1c(O)c(Cl)cc(Cl)c1Cl 80.8%, CS(=O)(=O)N(CC(=O)Nc1ccc(Cl)c(Cl)c1)C1CCCCC1 61.3%, CCCC[C@@H]1CN=C(N)N1CCc1cc(C(F)(F)F)cc(C(F)(F)F)c1 88.5%

inhibition, 14.7% (inactive) and 55.4% (active):
COc1ccc(-c2nc3cc(C)ccn3c2NC2CCCCC2)cc1SC1CCCCC1

inhibition, inactive:
COC(=O)c1ccc(Sc2ccc(F)cc2)c(N)c1 -3%, O=C(O)CSC(NC(=O)c1cccnc1)(C(F)(F)F)C(F)(F)F -1.1%, CCN(CC)S(=O)(=O)c1ccc(N(C)Cc2cccc(OC)c2OC)nc1 3.9%, COc1ccc(S(=O)(=O)NCCOc2ccccc2)cc1F 0.7%, O=C(c1ccc(F)cc1)c1c[nH]c(C(=O)NCc2cccnc2)c1 0.8%, CSc1sc(C(=O)NNC(=O)c2ccc(Cl)cc2)c2c1C=CCC2 3%, CN(C)CCNC(=O)c1cccc(-c2cnc3c(NC=O)cc(-c4cccc(C(F)(F)F)c4)cn23)c1 -2.1%, Cc1cc(C)cc(OCC(=O)Nc2cc(NC(=O)COc3cc(C)cc(C)c3)cc(C(=O)O)c2)c1 1.6%, O=C1CC(c2c(F)cccc2Cl)C(n2cncn2)C(O)=C1C1NCCc2ccccc21 (centres undefined) 5.6%, Cc1ccc(OS(=O)Nc2cccc3nccnc23)cc1 (centres undefined) -0.1%, CN(C)C(=O)N=NC(=O)N(C)C 4.3%, CC1CN(C(=S)Nc2ccc(S(N)(=O)=O)cc2)CC(C)O1 (centres undefined) -0.5%, CCOc1cc2[nH]c(=O)n(CCC(=O)NCc3ccc(OC)cc3)c(=O)c2cc1OCC -0.2%, NNC(=O)COc1ccc(C2SCCS2)cc1 -1%, O=C(C1Cc2ccccc2CN1C(=O)c1ccco1)N1CCN(c2ccccc2)CC1 (centres undefined) 0.7%, COc1cccc(C(O)c2ncc(-c3ccc4ccccc4c3)[nH]2)c1 (centres undefined) -0.1%, O=C(CNC(=O)OCc1ccccc1)Oc1cc2oc(=O)cc(-c3ccccc3)c2cc1Cl 7.5%, N#Cc1cc([N+](=O)[O-])ccc1NC(=O)COC(=O)c1cnccn1 -1.8%, Cc1c(C(=O)N2CCN(c3ccc(F)cc3)CC2)oc2c1C(=O)CCC2 -1%, CC1CCCCC1NCC(=O)Nc1ccccc1C(=O)Nc1ccccc1 (centres undefined) 1.8%, COc1ccc(CNc2nccs2)cc1 0.7%, Cc1ccc(C(=O)NCC(=O)NCc2cc(=O)n(C)c(=O)n2C)cc1 -1.3%, Cc1noc(C)c1S(=O)(=O)Nc1cc(C(F)(F)F)ccc1N1CCOCC1 4.6%, O=C(Nc1cc(S(=O)(=O)N2CCCCC2)ccc1Cl)C1COc2ccccc2O1 (centres undefined) -0.4%, O=C(COC(=O)c1ccc(NS(=O)(=O)c2cccs2)cc1O)Nc1ccc(F)cc1 4.7%, Cc1cc(C)c(C(=O)CSc2nc(C)cc(=O)[nH]2)c(C)c1 0.6%, Cc1nc(NCCN)c(C#N)c2c1COC(C)(C)C2 -1%, Cc1cccc(C(=O)OCC(=O)NC(C)C2CC3CCC2C3)c1O (centres undefined) 0.9%, COc1ccccc1CSc1ncc(-c2ccc([N+](=O)[O-])cc2)[nH]1 24.2%, CCC(=O)N1CCc2cc(S(=O)(=O)CCC(=O)N3CCN(c4ccccc4F)CC3)ccc21 0.5%, CCN=c1sc(C(=O)Nc2ccccc2)c(C)n1CC 4.6%, O=C(Cn1nc(Cc2cccnc2)c2ccccc2c1=O)NCC1COc2ccccc2O1 (centres undefined) -1.9%, CCOc1ccc(N2C(=O)/C(=C/c3ccc(C)o3)N(C)C2=S)cc1 4.3%, CCN(CC(=O)NCCCN1CCOCC1)S(=O)(=O)c1cc(Cl)ccc1Cl -1.1%, CCCN(CC1COc2ccccc2O1)C(=S)Nc1ccc(C)cc1 (centres undefined) 2.3%, Cc1cc(OCCCC(=O)Nc2cc(S(=O)(=O)N3CCOCC3)ccc2N2CCOCC2)ccc1Cl 0.2%, CCc1nn(CC(=O)N2CCN(CC)CC2)c(=O)c2cccn12 -0.4%, CN(CCc1ccccc1)C(=O)c1cccc(NC(=O)Cc2cccc(NC(=O)C3CCCN(C(=O)CCc4ccccc4)C3)c2)c1 (centres undefined) -0.3%, CCc1cccc(CC)c1NC(=O)COc1ccccc1C(=O)c1cc(C#N)c(=O)n(C2CCCCC2)c1 1%, CCCOCC(O)CC(CC)C(=O)NNC(=S)Nc1ccccc1 (centres undefined) 1.7%, CCCN=C1NC(=O)C(CC(=O)NCCc2ccc(OC)c(OC)c2)S1 (centres undefined) -0.3%, CCCCn1c(N)c(N(CC(C)C)C(=O)c2ccc(Br)o2)c(=O)[nH]c1=O -1.5%, COC(=O)/C(C#N)=C/c1occc1C 1.6%, CCOC(=O)c1ccc(NC(=O)CS(=O)(=O)c2cn(CC)c3ccccc23)cc1 1%, CCOC(=O)c1c(NC(=O)Cn2nc(C(F)(F)F)cc2C)sc2c1CCC2 4%, CCOc1ccc(S(=O)(=O)N2CCC(C(=O)NCc3ccccn3)CC2)cc1Cl -0.8%, CC/C(=N\NC(=S)NC(C)C)c1ccc(OC(F)F)cc1 1.8%, Cc1c(NC(=O)c2coc(=O)c(Br)c2)c(=O)n(-c2ccccc2)n1C 0.9%, OCCc1ccc(NCCc2ccco2)cc1 -0.1%, CC(C)(C)Nc1c(-c2cccs2)nc2ccccn12 0.8%, COc1cc(OC)cc(C(=O)Nc2nnc(SCC(=O)NCC3CCCO3)s2)c1 (centres undefined) -0.7%, Cc1nc(SCC(=O)NC2CCCCC2C)c(C#N)c(C)c1C (centres undefined) 0.8%, Cc1ccc(Nc2c(F)c(F)c(F)c(F)c2C(=O)O)c(C)c1 -0.7%, CC(=O)Nc1ccc(NS(=O)(=O)c2cc(C)sc2C)cc1 0.5%, O=C1CCN(Cc2ccc([N+](=O)[O-])cc2)CCN1[C@H](CO)Cc1ccccc1 -0.2%, CC(C)N(C(=O)[C@H]1C[C@H](CC(=O)NC(C)(C)C)C(=O)N2CCc3c([nH]c4ccc(Cl)cc34)[C@]12C)C(C)C -1.7%, COc1ccc(C(C)C)cc1S(=O)(=O)Nc1ncn[nH]1 -0.4%, O=C(Nc1nnc(CCN2CCCCC2)s1)c1cccc(Cl)c1 -0.1%, COC(=O)c1sccc1NS(=O)(=O)c1ccc(F)cc1F 1.6%, COc1ccc(-c2n[nH]c3c2CN(C(=O)c2ccc(F)cc2)CC3)cc1 1.2%, CCC(C)NC(=O)c1ccccc1NC(=O)c1ccccc1N(C)S(C)(=O)=O (centres undefined) 0.4%, CCc1ccc(CN(C)C(C)C(=O)Nc2ccc(S(=O)(=O)N3CCCC3)cc2)cc1 (centres undefined) 0.2%, CC1(C)OC(=O)C2=C(C[C@@H](C3CC3)O[C@H]2CCc2cccc(Cl)c2)O1 1%, CS(=O)(=O)N(CC(=O)N1CCOCC1)c1cccc(Cl)c1Cl -0.3%, O=C(NCc1ccc2c(c1)OCO2)C12CC3CC(CC(C3)C1)C2 3.7%, CCOC(=O)Cn1c2c(c(-c3ccccc3OC)cc1=O)CCCC2 -1.1%, COc1ccc(C(=O)NCc2nnc(SCC(=O)Nc3cccc(OC)c3)o2)cc1 -0.9%, O=C1N=C2SCCN2/C1=C\c1c(Cl)cccc1Cl -0.2%, O=C(NCc1cn2ccsc2n1)Nc1cccc(Cl)c1 -1.5%, CC(=O)OC1CCC2C3CCC4=C(CC(F)C(=O)C4)C3CCC12C (centres undefined) 1.6%, CC(=O)c1cccc(NC(=S)N2CCN(S(C)(=O)=O)CC2)c1 0.1%, O=C(COC(=O)c1ccc[nH]c1=O)Nc1ccc2c(c1)OC(F)(F)O2 3%, CC(C)Oc1ccc(C(=O)Nc2cc(=O)n(C)c(=O)n2C)cc1 -1.9%, COc1ccc(-c2nc3cnccn3c2NC2CCCCC2)cc1-c1cccc(Cl)c1 2% and -0.2%, CC1CCN(c2ccc(-c3ccc(NC(=O)c4ccco4)cc3)nn2)CC1 0.3%, Cn1nnnc1SCC(=O)Nc1cccc(S(=O)(=O)N2CCCCC2)c1 -0.1%, COCc1nnc(NC(=O)CS(=O)(=O)Cc2ccccc2)s1 0.4%
